Experimental data as given in PubChem BioAssay (NCI).
Compounds without any hit were thinned out: in the full panel of roughly 83,000, 20% have a hit.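 Growth was measured after 48 h exposure to one concentration of compound in 96-well plates. Values under 10 count as active.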 A number with no mark means an inactive call. Active and inactive are the calls of the source.

These compounds were tested on SK-MEL-2 melanoma (assay: NCI-60 one-dose screen, 48 h (100 = growth as untreated, 0 = no growth, -100 = all killed)). Conditions: 10 µM unless noted.
Method: Growth inhibition of the SK-MEL-2 human tumor cell line is measured as a screen for anti-cancer activity. Cells are grown in 96 well plates and exposed to the test compound for 48 hours. Compounds are tested at a single concentration, which is 10^-5 M for most compounds. The reported endpoint is percent growth (GI% or GIPRCNT), where numbers from 0 - 100% represent growth inhibition, and numbers from -100% - 0 represent cell death. For example, a value of 40 represents 60% growth inhibition. A value of 0 means no net growth occurred over the course of the experiment. A value of -40 indicates 40% of cells at the beginning of the experiment died by the end of the experiment. A value of -100 means all cells are dead at the end of the experiment.
NCI-60 Human Tumor Cell Lines Screen was performed using the standard one-dose NCI protocol, which is described in more detail at https://dtp.cancer.gov/discovery_development/nci-60/default.htm.
Compounds with GIPRCNT values below 10 were considered active. Activity score was based on GIPRCNT using the following formula: […]
Score is 0 for GIPRCNT values of 100 or above, 50 for GIPRCNT values of 0, and 100 for GIPRCNT values of -100.
With `O=C1OCC2=C1C(c1ccncc1)c1cc3c(cc1N2CCO)OCO3` (stereo not given) the growth was 107%. In the case of `COc1cc(C(=O)Oc2ccccc2OC(=O)c2cc(OC)c(OC)c(OC)c2)cc(OC)c1OC`, the growth is reported as 115%. In the case of `Cc1cc(N2CCCC2)nc(NC2CCCC(Nc3ccnc4cc(Cl)ccc34)C2)n1` (stereo not given), the growth is reported as -87.5% (active). `c1ccc(-c2cc3n4c(-c5ccccc5)nn(-c5ccccc5)c4cnc-3n2)cc1` was tested, and the growth was 72.6%. In the case of `O=C(C(=O)c1ccc2c(c1)OCO2)c1ccc2c(c1)OCO2`, the growth is reported as 112%. Work on `CC(C)C1=C[C@@]23CC[C@@H]4[C@](C)(CCC[C@@]4(C)C(=O)N4CCCNCC4)[C@H]2C[C@@H]1[C@H]1C(=O)CCC(=O)[C@H]13` yielded a growth of 103%. Work on `COc1ccc(C(=S)N2CCN(c3cccc(Cl)c3)CC2)cc1` yielded a growth of 80.4%. `O=C1NC(=S)N[C@H]1CC(=O)n1cnc2ccccc21` showed a growth of 104%. `CCc1nnc(CNc2ccc(Cl)cc2)o1` was tested, and the growth was 90.6%. In the case of `Nc1n[nH]c2ccc([C@@H]3Nc4ccc5cn[nH]c5c4[C@H]4C5CCC(C5)[C@@H]34)cc12` (stereo not given in full), the growth is reported as 55.5%. Work on `O=C1/C(=C/C(Cl)=C/c2ccccc2)SC(=S)N1CCc1ccc(O)cc1` yielded a growth of 12.8%. In the case of `c1ccc(-c2c(-c3ccccc3)[n+](Cc3ccc4ccccc4c3)c(-c3ccc(-c4nc5ccccc5s4)cc3)n2Cc2ccc3ccccc3c2)cc1`, the growth is reported as -88.7% (active). In the case of `CCN1CCN(c2nc(NCCCNc3ccnc4cc(Cl)ccc34)c3ccccc3n2)CC1`, the growth is reported as -10.5% (active). `CCCCCCCCCCCCC[N+](C)(C)Cc1ccccc1` was tested, and the growth was -80.2% (active). With `Nc1nc2ccc3[nH]ncc3c2c2c1CCCC2` the growth was -7.53% (active). `O=C(COc1cccc(/C=C2\CSc3ccccc3C2=O)c1)Nc1nccs1` was tested, and the growth was 69.3%. With `O=C(CCN1C(=O)/C(=C/c2ccc(Cl)cc2)SC1=S)NCCCN1CCOCC1` the growth was 106%. Work on `CC(C)(C)N1CCC1CN` (stereo not given) yielded a growth of 72.1%. `COc1ccc(-c2nn(-c3ccc(Cl)cc3)cc2-c2nc3ccccc3[nH]2)cc1` gave a growth of 101%. `CC(=O)OCCC/C(=C/c1cc2ccccc2c2ccccc12)[N+](=O)[O-]` was tested, and the growth was -80.8% (active). With `O=S(=O)(Nc1ccc(NS(=O)(=O)c2ccccc2)c(Cl)c1)c1ccccc1` the growth was 91.6%. Work on `CC(=O)NCC1c2c(n(C)c3c(Cl)c(Cl)ccc23)C(=O)NC1(C)C` (stereo not given) yielded a growth of 103%. For `CCC#CC[C@H](O)C/C=C1/C(=O)C=C[C@@H]1C/C=C\CCCC(=O)OC`, the growth was -35.8% (active). `COc1cc2c(cc1-c1c(C)noc1C)ncc1nc(C3CCC(F)(F)CC3)n([C@H](C)COC(F)F)c12` gave a growth of 65.7%. In the case of `CC1=C(O)C(=O)C(C(C#N)(C#N)C(C#N)C#N)C1` (stereo not given), the growth is reported as 83.9%. `NC(N)=N/N=C(/c1ccccc1)c1ccc(F)cc1` was tested, and the growth was -15.1% (active). In the case of `O=C1c2ccccc2C(=O)c2c(N=Nc3[nH]c(=S)[nH]c3O)cccc21`, the growth is reported as 24.4%. In the case of `C#Cc1cccc(NC(=O)c2ccccc2NC(=O)CCl)c1`, the growth is reported as 90.2% [8.25 µM]. `COC(=O)c1ccc2oc(NC(=O)c3ccc(Nc4ccc([N+](=O)[O-])cc4C)c([N+](=O)[O-])c3)nc2c1` was tested, and the growth was 101%. `COc1ccc(CCNc2nc3c(c(=O)n(Cc4ccc(Br)cc4)c(=O)n3C)n2C)cc1OC` gave a growth of 93%. In the case of `CN(C)S(=O)(=O)c1ccc(S(=O)(=O)Nc2cccc(Cl)c2N2CCCCC2)cc1`, the growth is reported as 73.8%. With `O=C1NC(=S)NC(=O)C1CC(=O)n1c(-c2ccccc2)nc2ccccc21` the growth was 110%. For `Cc1ccc2c(c1)C(=O)/C(=C/c1cccc(OCC(=O)c3ccc(Cl)cc3)c1)CS2`, the growth was 58.2%. Work on `O=[N+]([O-])c1ccc(Nc2nc(NCCN3CCOCC3)ncc2[N+](=O)[O-])cc1` yielded a growth of 93.7%. `COc1cc(-c2nn(C)nc2-c2cc3ccccc3s2)cc(OC)c1OC` showed a growth of 32.9%. In the case of `COc1ccccc1NS(=O)(=O)c1ccc2oc(SC(C)C)nc2c1`, the growth is reported as 66.4%. For `COc1cc(-c2nn(-c3ccc(C)cc3)cc2C(=O)O)ccc1O`, the growth was 93.5%. With `CCN(CC)c1ccc(/C=N\NC(=O)/C=C/C=C/c2ccc3c(c2)OCO3)c(O)c1` the growth was 65.7%. In the case of `CCCCCCN(CCCCCC)CCC(O)c1ccc2ccccc2c1` (stereo not given), the growth is reported as 86.1%. For `CN1C(=O)C2(SCC(C(=O)NCc3ccccc3)N2C(=O)C2CCCCC2)c2ccccc21` (stereo not given), the growth was 81.8%.
